PubChem BioAssay AID1259418 (Broad Institute, 2018)
Among all 3,400 compounds or so, about 840 (25%) were called active. About 11% were inconclusive and are not listed. A selection follows. Results with a measured potency or affinity are listed apart. Values without a mark were called inactive.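 How the source made its calls: active means fitted half-maximal concentration of signal decrease at or below twice the sample's top tested concentration; inconclusive means flat curve between -70 and -30 percent, or poor fit; inactive means flat within 30 percent, signal rise, or potency above limit.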

Assay: inhibitors of Toxoplasma growth in IFN-γ-primed HeLa – cell-based, ME49Luc, luciferase, 72 h, dose response (AID 1259418)
Conditions: T. gondii ME49Luc in IFN-y HeLa, stronger effect = lower value, -100% = high-dose IFN-γ control wells

Work on `CCc1onc(C)c1C1CCCN1Cc1cn(CC)c2ccc(OC)cc12` (stereo not drawn) yielded a max activity (at 19.5 µM unless noted) of -10.8% [at 0.35 µM].

`CSc1cccc(NC(=O)Nc2ccc(-c3nc(-c4ccccc4)co3)cc2)c1` showed a max activity (at 19.5 µM unless noted) of 76%.

Compound `Fc1ccc(F)c(CN2[C@@H]3CNC[C@H]2C3c2ccc(-c3ccncc3)cc2)c1` (stereo partly drawn) has a max activity (at 10 µM) of 23.7% and a max activity (at 21 µM) of 49%.

With `COc1ccc(CCC(=O)N2CCC3(CC2)Nc2ccc(C)c(C)c2-n2cccc23)cc1` the max activity (at 19.5 µM unless noted) was -4.87% [at 0.68 µM].

For `O=C(CC1N=C2c3ccccc3N=C(SCc3ccccc3Cl)N2C1=O)NCc1ccc2c(c1)OCO2` (stereo not drawn), the max activity (at 19.5 µM unless noted) was 24.9% [at 0.16 µM].

Work on `Cc1ccc2[nH]cc(CCNC(=O)C3CCN(c4ccc(Cl)cc4)C3=O)c2c1` (stereo not drawn) yielded a max activity (at 19.5 µM unless noted) of 23.3% [at 10 µM].

Compound `CCc1ccc(N2CCC(C(=O)NCCc3c[nH]c4ccc(Cl)cc34)C2=O)cc1` (stereo not drawn) has a max activity (at 19.5 µM unless noted) of -15.5% [at 0.16 µM].

In the case of `CCOc1ccc(C(=O)N2CCC3(CC2)Nc2ccc(Cl)cc2-n2cccc23)cc1`, the max activity (at 19.5 µM unless noted) is reported as 11.3% [at 0.68 µM].

For `CCOc1ccccc1C(=O)N1CCC2(CC1)Nc1cc(OC)ccc1-n1cccc12`, the max activity (at 19.5 µM unless noted) was 12% [at 2.6 µM].

In the case of `Cc1ccccc1C(=O)N1CCC2(CC1)Nc1ccc(C)c(C)c1-n1cccc12`, the max activity (at 19.5 µM unless noted) is reported as -10.8% [at 5 µM].

For `Cc1ccc2c(c1C)-n1cccc1C1(CCN(C(=O)c3ccccc3Cl)CC1)N2`, the max activity (at 19.5 µM unless noted) was -6.73% [at 0.35 µM].

Compound `Cc1ccccc1C(=O)N1CCC2(CC1)Nc1ccc(Cl)cc1-n1cccc12` has a max activity (at 19.5 µM unless noted) of -3.44%.

`O=C(c1ccccc1Cl)N1CCC2(CC1)Nc1ccc(Cl)cc1-n1cccc12` gave a max activity (at 19.5 µM unless noted) of 6.15% [at 1.35 µM].

`Cc1ccc(-c2coc(-c3ccc(NC(=O)NCc4ccc(F)cc4)cc3)n2)c(C)c1` gave a max activity (at 19.5 µM unless noted) of -6.17% [at 0.16 µM].

For `CN(Cc1ccccn1)C(=O)C1=NOC2(CCN(S(=O)(=O)c3ccc(F)cc3)C2)C1` (stereo not drawn), the max activity (at 19.5 µM unless noted) was 35.3%.

With `COc1ccc(-c2nc3c(s2)CN(C(=O)Nc2ccc(C)cc2Cl)CC3)cc1OC` the max activity (at 19.5 µM unless noted) was -9.18% [at 0.35 µM].

In the case of `COc1ccccc1-c1nc(Cn2nnc(-c3nc(-c4cccc(Cl)c4)no3)c2C)c(C)o1`, the max activity (at 19.5 µM unless noted) is reported as 8.57% [at 0.35 µM].

In the case of `NC(=O)C1(N2CCCCC2)CCN(c2ncc(NC(=O)c3ccc(F)cc3)cc2C(=O)O)CC1`, the max activity (at 19.5 µM unless noted) is reported as -7.63% [at 10 µM].

Work on `Cc1ccc(C)c(-c2coc(-c3ccc(NC(=O)Nc4ccc5c(c4)OCCO5)cc3)n2)c1` yielded a max activity (at 19.5 µM unless noted) of 196% [at 5 µM].

`CCc1nc(OCC(=O)Nc2ccc(OC)cc2OC)c2ccccc2n1` showed a max activity (at 19.5 µM unless noted) of -16.2% [at 0.35 µM].

In the case of `CCOC(=O)CSC1=Nc2ccccc2C2=NC(CC(=O)NCc3ccccc3)C(=O)N12` (stereo not drawn), the max activity (at 19.5 µM unless noted) is reported as -17% [at 0.16 µM].

In the case of `CCOc1ccccc1-c1noc(-c2nnn(Cc3nc(-c4cccc(C)c4)oc3C)c2C)n1`, the max activity (at 19.5 µM unless noted) is reported as -4.72% [at 5 µM].

`N#C[C@H]1[C@H](c2ccc(C#Cc3cccc(F)c3)cc2)[C@@H](CO)N1C(=O)C1CCOCC1` showed a max activity (at 19.5 µM unless noted) of 33.1%.

Compound `N#C[C@@H]1[C@H](c2ccc(C#Cc3cccc(F)c3)cc2)[C@H](CO)N1C(=O)C1CCOCC1` has a max activity (at 19.5 µM unless noted) of 26.4% [at 10 µM].

For `COc1cccc(-c2nc3c(s2)CN(C(=O)NC2CCCCC2)CC3)c1`, the max activity (at 19.5 µM unless noted) was -6.7%.

Compound `Cc1ccc(-c2noc(-c3nnn(Cc4nc(-c5cccc(C)c5)oc4C)c3C)n2)cc1` has a max activity (at 19.5 µM unless noted) of 7.12% [at 0.68 µM].

Compound `Cc1ccc(-c2noc(-c3nnn(Cc4nc(-c5ccc(C)cc5)oc4C)c3C)n2)cc1` has a max activity (at 19.5 µM unless noted) of 8.64%.

For `COc1ccc(-c2nc(Cn3nnc(-c4nc(-c5cccs5)no4)c3C)c(C)o2)cc1`, the max activity (at 19.5 µM unless noted) was 7.54% [at 0.16 µM].

`COc1ccc(-c2nc(Cn3nnc(-c4nc(-c5ccccc5OC)no4)c3C)c(C)o2)cc1` gave a max activity (at 19.5 µM unless noted) of -5.44% [at 1.35 µM].

For `COc1ccc(-c2nc(Cn3nnc(-c4nc(-c5ccc(C)cc5)no4)c3C)c(C)o2)cc1`, the max activity (at 19.5 µM unless noted) was 4.22% [at 0.16 µM].

For `COc1ccc(-c2nc(Cn3nnc(-c4nc(-c5cc(OC)cc(OC)c5)no4)c3C)c(C)o2)cc1`, the max activity (at 19.5 µM unless noted) was 4.11% [at 0.35 µM].

With `CCOc1ccccc1-c1noc(-c2nnn(Cc3nc(-c4ccc(C)cc4)oc3C)c2C)n1` the max activity (at 19.5 µM unless noted) was -5.47% [at 1.35 µM].

`Cc1cccc(-c2nc(Cn3nnc(-c4nc(-c5ccccc5)no4)c3C)c(C)o2)c1` gave a max activity (at 19.5 µM unless noted) of 4.79% [at 0.68 µM].

Compound `CN(C)C(=O)c1ccc2nnc3ncn(Cc4ccccc4)c3c2c1` has a max activity (at 19.5 µM unless noted) of -17.6% [at 10 µM].

`COc1ccc(CCNc2nc(SCc3ccc(Cl)cc3)nc3ccccc23)cc1OC` gave a max activity (at 19.5 µM unless noted) of 9.35% [at 1.35 µM].

`COc1nc2c(c(C)nn2-c2ccccc2)c(C)c1CCC(=O)NCCc1c[nH]c2ccccc12` gave a max activity (at 19.5 µM unless noted) of 7.44%.

Compound `O=C(Nc1c(C(=O)N2CCCC2)[nH]c2ccccc12)c1ccc(Cl)cc1` has a max activity (at 19.5 µM unless noted) of 30.4% [at 10 µM].

For `O=C(CCC1N=C2c3ccccc3N=C(SCc3cc(=O)n4ccccc4n3)N2C1=O)NCc1ccco1` (stereo not drawn), the max activity (at 19.5 µM unless noted) was 26.1% [at 1.35 µM].

In the case of `CCc1nc(OCC(=O)Nc2cc(OC)ccc2OC)c2ccccc2n1`, the max activity (at 19.5 µM unless noted) is reported as -25% [at 2.6 µM].

`Cc1ccc(C)c(-c2coc(-c3ccc(NC(=O)C4CCCCC4)cc3)n2)c1` gave a max activity (at 19.5 µM unless noted) of 10.4% [at 10 µM].

`Cc1ccc(-c2nc(Cn3nnc(-c4nc(-c5ccccc5C)no4)c3C)c(C)o2)cc1` gave a max activity (at 19.5 µM unless noted) of 15.4% [at 0.16 µM].

With `Cc1nc(CCNC(=O)C2CCN(S(=O)(=O)c3ccc(Cl)s3)CC2)cs1` the max activity (at 19.5 µM unless noted) was -9.13%.

For `O=S(=O)(c1cccs1)N1CCC2(CC1)NCCN=C2NCc1ccc(F)c(Cl)c1`, the max activity (at 19.5 µM unless noted) was -41.7%.

`Cc1cccc(CNC2=NCCNC23CCN(S(=O)(=O)c2cccs2)CC3)c1` gave a max activity (at 19.5 µM unless noted) of 13.8%.

`O=S(=O)(c1cccs1)N1CCC2(CC1)NCCN=C2NCc1cc(F)cc(F)c1` showed a max activity (at 19.5 µM unless noted) of 10.2% [at 0.16 µM].

With `Cc1ccc(CNC2=NCCNC23CCN(S(=O)(=O)c2cccs2)CC3)cc1` the max activity (at 19.5 µM unless noted) was 17.3% [at 10 µM].

`CCCC(=O)Nc1ccc(-c2nc(-c3ccccc3)co2)cc1` gave a max activity (at 19.5 µM unless noted) of 72.8% [at 10 µM].

In the case of `O=C(NCCc1csc(-c2ccccc2)n1)C1CCN(S(=O)(=O)c2cccs2)CC1`, the max activity (at 19.5 µM unless noted) is reported as 11.2% [at 0.16 µM].

For `Cc1cc(C)cc(S(=O)(=O)N2CCC(C(=O)NCCc3csc(-c4ccccc4)n3)CC2)c1`, the max activity (at 19.5 µM unless noted) was 16.8% [at 10 µM].

With `Cc1ccc(S(=O)(=O)N2CCC(C(=O)NCCc3csc(-c4ccccc4)n3)CC2)cc1` the max activity (at 19.5 µM unless noted) was 5.41% [at 5 µM].

`Cc1nc(CCNC(=O)C2CCN(S(=O)(=O)c3ccc(Cl)cc3)CC2)cs1` gave a max activity (at 19.5 µM unless noted) of -9.1% [at 0.35 µM].

`CCOc1ccc(S(=O)(=O)N2CCC(C(=O)NCCc3csc(-c4ccccc4)n3)CC2)cc1` gave a max activity (at 19.5 µM unless noted) of 21.5% [at 5 µM].

`O=C(NCCc1csc(-c2ccccc2)n1)C1CCN(S(=O)(=O)c2cccc(F)c2)CC1` showed a max activity (at 19.5 µM unless noted) of 8.1% [at 5 µM].

With `O=C(NCCc1csc(-c2ccccc2)n1)C1CCN(S(=O)(=O)c2ccccc2)CC1` the max activity (at 19.5 µM unless noted) was 11.6% [at 10 µM].

Compound `Cc1nc(CCNC(=O)C2CCN(S(=O)(=O)c3ccc(CC(C)C)cc3)CC2)cs1` has a max activity (at 19.5 µM unless noted) of -7.19% [at 1.35 µM].

`COC(=O)c1sccc1S(=O)(=O)N[C@@H]1CC[C@@H](N)C1` gave a max activity (at 19.5 µM unless noted) of 17.5%.

`CCc1c(C)sc2c1CCN(Cc1nc(-c3cccc(Cl)c3)oc1C)C2c1ccccc1` (stereo not drawn) showed a max activity (at 19.5 µM unless noted) of 7.75% [at 0.68 µM].

Work on `COc1cccc(-c2nc3c(s2)CN(S(=O)(=O)c2ccc(CC(C)C)cc2)CC3)c1` yielded a max activity (at 19.5 µM unless noted) of 8.23% [at 2.6 µM].

`CCc1ccccc1Nc1nc(-c2ccc(OC)cc2)nc2ccccc12` showed a max activity (at 19.5 µM unless noted) of -9.45% [at 0.16 µM].

`COc1ccccc1-c1nc(Cn2nnc(-c3nc(-c4ccccc4)no3)c2C)c(C)o1` showed a max activity (at 19.5 µM unless noted) of -9.24% [at 1.35 µM].

In the case of `Cc1cccc(C2=NC3(CCN(Cc4ccccc4C)CC3)NC2=O)c1`, the max activity (at 19.5 µM unless noted) is reported as 12% [at 0.16 µM].

Compound `O=C(Cc1ccc(F)cc1)Nc1ccc(-c2nc(-c3ccccc3)co2)cc1` has a max activity (at 19.5 µM unless noted) of 4.13% [at 5 µM].

`COc1ccc(-c2nc(Nc3ccc(C)cc3Cl)c3ccccc3n2)cc1` gave a max activity (at 19.5 µM unless noted) of -11.8% [at 2.6 µM].

`NC(=O)C1(N2CCCCC2)CCN(c2ncc(NC(=O)c3ccccc3F)cc2C(=O)O)CC1` gave a max activity (at 19.5 µM unless noted) of 15.7% [at 2.6 µM].

`CCCc1ccc(S(=O)(=O)N2CCc3nc(-c4cccc(OC)c4)sc3C2)cc1` showed a max activity (at 19.5 µM unless noted) of -6.99% [at 2.6 µM].

For `COc1cc(OC)cc(C(=O)N2CCC3(CC2)Nc2ccc(C)c(C)c2-n2cccc23)c1`, the max activity (at 19.5 µM unless noted) was -13.1% [at 0.35 µM].

For `O=C(NCCc1csc(-c2ccccc2)n1)C1CCN(C(=O)Cc2ccc(Cl)cc2)CC1`, the max activity (at 19.5 µM unless noted) was 8.14%.

In the case of `COc1cccc(CC(=O)N2CCC(C(=O)NCCc3csc(-c4ccccc4)n3)CC2)c1`, the max activity (at 19.5 µM unless noted) is reported as 8.89% [at 10 µM].

Compound `COc1ccc(-c2nc3c([nH]2)c(=O)n(C)c(=O)n3C)cc1OC` has a max activity (at 19.5 µM unless noted) of 40.8% [at 0.35 µM].

Compound `Cc1ccc(CCNC(=O)CCC2Nc3c4ccccc4nc(=S)n3C2=O)cc1` (stereo not drawn) has a max activity (at 19.5 µM unless noted) of 13.4% [at 10 µM].

`CN(C)CC(=O)N1C[C@@H]2N[C@H](C1)C2c1ccc(C2=CCCCC2)cc1` (stereo partly drawn) showed a max activity (at 19.5 µM unless noted) of 18.8% [at 9 µM].

Compound `COc1cccc(S(=O)(=O)N2CC[C@@H]3[C@H](CO)Nc4ccc(C5=CCCCC5)cc4[C@@H]32)c1` has a max activity (at 19.5 µM unless noted) of 8.73% [at 10 µM].
